The entries come from a sample that favours hits as a whole.
Sm TGR inh: inhibitors of Schistosoma mansoni thioredoxin glutathione reductase; Q962Y6; purified TGR, DTNB reduction, TNB absorbance 405 nm; Potency, µM (doses to about 114 µM), for the others: top-dose activity change, negative = inhibition, most hits filed as inhibitors; 3% of 360,000 active; further: potency means the concentration at half of the fitted maximal effect; on the % scale 0 is the no-effect control and ±100 the full control effect; nearly all actives have a fitted effect of over 60% in size
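First, TGR (20 nM dispensed) and NADPH were mixed with compound. Second, a 15 min room-temperature incubation followed. Third, further NADPH and then DTNB were added to start the reaction. Finally, TNB absorbance was monitored kinetically.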
TbPYK inhibitor: inhibitors of Trypanosoma brucei pyruvate kinase; TbPYK enzyme, Kinase-Glo Plus ATP luminescence, 45 min; Potency, µM (top dose mostly 76.8 µM), for the others: top-dose activity, negative = inhibition, actives largely listed as inhibitors; 0.12% of 410,000 active; AID 624173; further: potency means the concentration at half of the fitted maximal effect; on the % scale 0 is the no-effect control and ±100 the full control effect; nearly all actives have a fitted effect of over 50% in size
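Glycolytic pyruvate kinase of T. brucei was incubated with substrate, test compound and 130 uM ADP for 45 minutes at room temperature. Luminescent Kinase-Glo Plus signal was measured after 10 minutes.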
Giardia FBPA inh: inhibitors of Giardia lamblia fructose-1,6-bisphosphate aldolase. 0.71% of 290,000 active. Potency, µM (series often up to 59.6 µM), without a hit: at the top dose activity, negative = inhibition, usual class: inhibitors. A8B2U2. purified Giardia FBPA; further: potency means the concentration at half of the fitted maximal effect; on the % scale 0 is the no-effect control and ±100 the full control effect; nearly all actives have a fitted effect of over 55% in size
Target sequence (A8B2U2 whole entry, looked up): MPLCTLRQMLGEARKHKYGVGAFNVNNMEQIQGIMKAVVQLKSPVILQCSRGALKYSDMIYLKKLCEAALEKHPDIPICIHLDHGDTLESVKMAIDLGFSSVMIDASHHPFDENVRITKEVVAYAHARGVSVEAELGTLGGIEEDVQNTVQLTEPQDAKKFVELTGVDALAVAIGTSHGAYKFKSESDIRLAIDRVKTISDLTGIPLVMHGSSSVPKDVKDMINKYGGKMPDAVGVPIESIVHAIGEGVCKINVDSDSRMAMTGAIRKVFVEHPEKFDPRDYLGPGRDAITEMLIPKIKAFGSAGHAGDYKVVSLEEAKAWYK
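Giardia FBPA (40 nM reagent) was preincubated 10 min at RT with compound (up to 57.5 uM final), then substrate plus GAPDH/TPI/NAD/arsenate coupling system with diaphorase/resazurin was added; resorufin fluorescence (525/598 nm) was read after 20 min.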
LmPK inhibitor: LmPK (Leishmania mexicana) enzyme inhibition; Q27686; purified LmPK, Kinase-Glo ATP luminescence, 1 h; Potency, µM (series often up to 57.5 µM), for the others: at the highest dose activity change, negative = inhibition, hits mostly inhibitors; 0.37% of 290,000 active; AID 1721; further: potency means the concentration at half of the fitted maximal effect; on the % scale 0 is the no-effect control and ±100 the full control effect
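ATP generated from ADP (0.1 mM) and PEP (0.5 mM) by 0.1 nM LmPK over 1 h at room temperature (pH 7.2 imidazole buffer) was detected by coupled luciferase luminescence. Values were normalized to uninhibited and no-enzyme wells.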
CHX counter-1: counter-screen for Shiga toxin inhibitors: cycloheximide protein synthesis inhibition; cell reporter, cycloheximide protein synthesis inhibition counterscreen; max response, %; 12% of 300,000 active; AID 2314; in the data active means max response mostly above about 13%, no sharp cut-off; inactive means mostly below about 14%; further: read at 38.3 µM for the half of the compounds with a filed dose; 0% is about no effect
Shiga inhibitor: blocks Shiga toxin action in Vero cells; Vero cells, Shiga toxin protein synthesis inhibition reporter; inhibition, % at 38.7 µM; 9.2% of 290,000 active; AID 2315; in the data active means inhibition mostly above about 28%, no sharp cut-off; inactive means mostly below about 43%; further: 0% is about no effect
CHX counter-2: counter-screen for Shiga toxin inhibitors: cycloheximide protein synthesis block. Potency, µM (series often up to 38.3 µM), without a hit: at the top dose activity (activation), most hits filed as activators. Cycloheximide counterscreen, protein synthesis reporter, Shiga toxin assay. AID 2318. 3% of 510 active. shares compounds with Shiga inhibitor; calls by dose curve; further: potency means the concentration at half of the fitted maximal effect; 0% is about no effect
Numbers without * were called inactive; ? = inconclusive; . = no result shown; + = active, no number; [ ] = dose if it differs, or a comment. Unless noted, the call rests on the fitted dose curve; in most records, active means well fitted curve in the direction sought with a large enough effect; inconclusive means small, poorly fitted or top-dose-only effect, or another doubt; inactive means no such curve, though single readings can be large; an effect the other way counts as inactive or inconclusive.

SMILES | Sm TGR inh | TbPYK inhibitor | Giardia FBPA inh | LmPK inhibitor | CHX counter-1 | Shiga inhibitor | CHX counter-2
CCOc1ccc(-c2ccc(SCC(=O)N3CCN(c4ccccc4)CC3)nn2)cc1 | -4% | . | 4% | 3% | 3 | 3 | .
COc1ccccc1/C=C/C(=O)OCc1nc2ccccc2c(=O)[nH]1 | 7% | 0% | -7% | -6% | 2 | 45* | 1%
O=S(=O)(Nc1ccc(N2CCOCC2)cc1)c1ccc(F)cc1 | -32% | -6% | -8% | 1% | 1 | 24 | .
COc1cc(/C=C2/C(=O)c3cccc([N+](=O)[O-])c3C2=O)c(Br)cc1O | 35µM* | ? | -30% | 14µM* | 4 | 61* | ?
CC(c1nccs1)N(C)C(=O)CCc1nnc(CCc2ccccc2)o1 (stereo not drawn) | -12%[57.1 µM] | -3% | 5% | -2% | 4 | 40 | .
O=C(CSCc1ccccc1)N1CCN(C(=O)c2ccco2)CC1 | 45µM* | 1% | 5% | 0% | 17 | 46* | ?
C#Cc1cccc(C(=O)N2CCCC(Nc3cccc(F)c3)C2)c1 (stereo not drawn) | -10% | 0% | . | -15% | 8 | -31 | .
NC(=S)N/N=C/c1ccccc1OC(=O)/C=C/c1ccccc1 | 2% | 4% | . | -8% | 2 | 15 | .
NC(=O)C1CCN(C(=O)C2c3ccccc3C(=O)N3CCc4ccccc4C23)CC1 (stereo not drawn) | 3% | -1% | -22% | 4% | 1 | 46* | -5%
CC(C)(C)C1CCC(C(=O)OCC(=O)c2ccc[nH]2)CC1 (stereo not drawn) | 0% | -4% | 1% | 3% | 8 | 27* | 0%
Oc1ccccc1-c1nnco1 | . | 2% | . | . | . | . | .
O=C(NC1CCCCC1)c1cccc(S(=O)(=O)N2CCCCC2)c1 | 4% | 2% | -5% | 7% | -2 | 71* | -4%
O=C(N/N=C/c1c[nH]c2ccc(Br)cc12)c1ccc2c(c1)OCO2 | 13% | -6% | -19% | 10% | 1 | -7 | .
O=C(CCN1C(=O)c2cccc3cccc(c23)C1=O)NC1CCS(=O)(=O)C1 (stereo not drawn) | 10% | 1% | -1% | 2% | 9 | 75* | 0%
CC(=O)Nc1ccc(N/C=C(\C=O)c2nc3ccccc3o2)cc1 | 3% | -1% | -7% | 7% | 14 | -11 | .
Cc1cc(C)nc(SCC(=O)Nc2cc(C)on2)n1 | -1% | 0% | 3% | -2% | 10 | 119* | -1%
O=C(CN(c1ccc(Br)cc1)S(=O)(=O)c1ccc(Cl)c([N+](=O)[O-])c1)NCC1CCCO1 (stereo not drawn) | . | -5% | . | . | . | . | .
Cc1cc(C)cc(NC(=O)CS(=O)(=O)c2ccccc2)c1 | -13% | 2% | -8% | -3% | -2 | 21 | .
CC1CCCN(CCSc2ccc(Cl)cc2)C1 (stereo not drawn) | 4% | 0% | -9% | -7% | -1 | 30* | 0%
Cc1cc2nc(CCN3CCOCC3)n(S(=O)(=O)c3ccc(C(C)(C)C)cc3)c2cc1C | 0% | 2% | 1% | 0% | 12 | 38* | ?
CSc1ccc(/C=C(\C#N)C(=O)NC2CCCCC2C)cc1 (stereo not drawn) | 5% | 5% | -1% | 0% | 8 | 27* | 3%
CN(C)C(CNC(=O)CCC(=O)c1ccc(Br)cc1)c1ccccc1 (stereo not drawn) | 3% | 5% | 1% | -5% | 11 | 38* | -1%
Cc1cc(C)cc(NC(=O)C(OC(=O)c2ccc([N+](=O)[O-])o2)c2ccccc2)c1 (stereo not drawn) | -30% | -4% | -27% | -3% | -2 | 30* | 1%
Cc1nn(C2CCCCC2)c(N)c1-c1ccccc1 | -2% | -16% | -14% | -4% | -2 | 33* | 3%
CN(C)S(=O)(=O)c1ccc(C(=O)OCC(=O)c2ccc3c(c2)NC(=O)CO3)cc1 | -1% | -6% | -1% | 3% | 2 | 42* | -3%
c1cc2c(cc1Cn1cnnn1)OCO2 | -4% | 1% | 9% | -9% | 9 | 158* | -2%
O=C(COC(=O)Cc1ccc(Cl)cc1)NC1CCCC1 | -13% | -4% | . | . | . | . | .

Assay outcomes (PubChem BioAssay)
